In PubChem BioAssay (EPA / NIEHS):
Active and inactive are the calls of the source. Rule for the calls: active = hit-call score of the fitted dose curve at least 0.9, where 1 is the maximum; inactive = score below 0.9.

How the values were obtained:
[1] = read-out: Vascular endothelial growth factor receptor 2 (Homo sapiens) (UniProt P35968); assay: BSK_4H_VEGFRII: BioMAP Diversity Plus: 4H Assay for Vascular endothelial growth factor receptor 2 (VEGFR2) Biomarker Activity (AID 2283031); conditions: primary human endothelial cells (HUVEC); actives raise or lower the signal;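 for AC50: cell-surface VEGFR2 protein level quantified by ELISA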
Outline: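 ELISA read-out of VEGFRII in primary human umbilical vein endothelium, taken 24 h after chemical treatment. Responses are expressed relative to DMSO, with bidirectional fitting.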

[2] = read-out: Human Leukocyte Antigen - DR isotype (HLADR), HLA-DRA (gene 3122); assay: BSK_BE3C_HLADR: BioMAP Diversity Plus: BE3C Assay for Human Leukocyte Antigen - DR isotype (HLADR) Biomarker Activity (AID 2283032); conditions: primary human bronchial epithelial cells; actives raise or lower the signal
Outline: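 BioMAP BE3C format: human bronchial epithelium, 24 h compound treatment, ELISA detection of HLA-DR, with bidirectional analysis relative to DMSO.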

[3] = read-out: Vascular cell adhesion molecule 1 (VCAM1), VCAM1 (gene 7412); assay: BSK_4H_VCAM1: BioMAP Diversity Plus: 4H Assay for Vascular cell adhesion molecule 1 (VCAM1) Biomarker Activity (AID 2283033); conditions: primary human endothelial cells (HUVEC); actives raise or lower the signal;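 for outcome: cell-surface VCAM-1 protein measured by ELISA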
Outline: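 In this human endothelial (HUVEC) system, biomarker ELISA was run 24 h after compound addition, and total protein in parallel wells was assessed by SRB at 560 nm; DMSO served as negative control.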

[4] = read-out: Interferon-gamma inducible Protein 10 (IP10), CXCL10 (gene 3627); assay: BSK_BE3C_IP10: BioMAP Diversity Plus: BE3C Assay for Interferon-gamma inducible Protein 10 (IP10) Biomarker Activity (AID 2283034); conditions: primary human bronchial epithelial cells; actives raise or lower the signal
Outline: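 BE3C cells (human bronchial epithelial, primary); 24 h exposure; ELISA for IP-10; DMSO-referenced bidirectional fit.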

[5] = read-out: Transforming growth factor beta 1 (TGFb1), TGFB1 (gene 7040); assay: BSK_BE3C_TGFb1: BioMAP Diversity Plus: BE3C Assay for Transforming growth factor beta 1 (TGFb1) Biomarker Activity (AID 2283036;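 note: TGF-b1 protein level measured by ELISA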); conditions: primary human bronchial epithelial cells; actives raise or lower the signal
Outline: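 TGF-b1 measured via ELISA, 24 h after chemical dosing of human bronchial epithelial cells (BE3C). Overt cytotoxicity assessed in parallel by SRB (0.1%, TCA-fixed, 560 nm); analysis bidirectional relative to DMSO.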

[6] = read-out: Plasminogen activator inhibitor-1 (PAI1), SERPINE1 (gene 5054); assay: BSK_BE3C_PAI1: BioMAP Diversity Plus: BE3C Assay for Plasminogen activator inhibitor-1 (PAI1) Biomarker Activity (AID 2283037); conditions: primary human bronchial epithelial cells; actives raise or lower the signal
Outline: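 In this multiplexed primary-cell system, bronchial epithelial cells receive test chemical and are sampled at 24 h. PAI-1 is read by ELISA, with DMSO serving as negative control for bidirectional fitting.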

[7] = read-out: urokinase plasminogen activator (uPA), PLAU (gene 5328); assay: BSK_BE3C_uPA: BioMAP Diversity Plus: BE3C Assay for urokinase plasminogen activator (uPA) Biomarker Activity (AID 2283038); conditions: primary human bronchial epithelial cells; actives raise or lower the signal;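 note: uPA protein level quantified by ELISA in cell cultures; uPA read one day after compound addition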
Outline: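 Bronchial epithelial cells (human, primary); chemical 24 h; uPA by ELISA; bidirectional fit vs DMSO. SRB (0.1%, after 10% TCA fixation, 560 nm) in parallel cultures for cytotoxicity.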

[8] = read-out: Urokinase-type plasminogen activator receptor (uPAR), PLAUR (gene 5329); assay: BSK_BE3C_uPAR: BioMAP Diversity Plus: BE3C Assay for Urokinase-type plasminogen activator receptor (uPAR) Biomarker Activity (AID 2283039); conditions: primary human bronchial epithelial cells; actives raise or lower the signal;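 note: uPAR protein level measured by ELISA on the cells; cells exposed to compound for one day before measurement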
Outline: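 Chemically treated human bronchial epithelial cells (lung primary) are assayed for uPAR by ELISA after 24 h, with data fitted in both directions using DMSO as negative control.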

[9] = read-out: Interleukin-6 (IL6), IL6 (gene 3569); assay: BSK_CASM3C_IL6: BioMAP Diversity Plus: CASM3C Assay for Interleukin-6 (IL6) Biomarker Activity for (AID 2283040); conditions: primary human coronary artery smooth muscle cells; actives raise or lower the signal
[10] = read-out: Monokine induced gamma interferon (MIG), CXCL9 (gene 4283); assay: BSK_BE3C_MIG: BioMAP Diversity Plus: BE3C Assay for Monokine induced gamma interferon (MIG) Biomarker Activity (AID 2283035); conditions: primary human bronchial epithelial cells; actives raise or lower the signal;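 note: MIG protein measured by ELISA in BE3C cultures after 24 h of dosing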
Outline: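 hu bronchial epithelial 1° cells, 24 h cpd; MIG by ELISA; bidirectional fit, DMSO = baseline.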

Question: With `C[C@]12CCC(=O)C[C@@H]1CC[C@@H]1[C@@H]2CC[C@]2(C)[C@@H](O)CC[C@@H]12` as the compound, how does the outcome [1] read?
Answer: inactive

Question: And the outcome [2]?
Answer: inactive

Question: What about the outcome [3] of the same compound?
Answer: inactive

Question: And the outcome [4]?
Answer: inactive

Question: What about the outcome [5] of the same compound?
Answer: inactive

Question: What about the outcome [6] of the same compound?
Answer: inactive

Question: What about the outcome [7] of the same compound?
Answer: inactive

Question: What about the outcome [8] of the same compound?
Answer: inactive

Question: And the outcome [9]?
Answer: inactive

Question: For `O=S(=O)(c1ccc(Cl)cc1)c1ccc(Cl)cc1`, which outcome [1] is on record?
Answer: inactive

Question: What about the outcome [2] of the same compound?
Answer: inactive

Question: What about the outcome [3] of the same compound?
Answer: inactive

Question: And the outcome [4]?
Answer: inactive

Question: And the outcome [5]?
Answer: inactive

Question: What about the outcome [6] of the same compound?
Answer: inactive

Question: What about the outcome [7] of the same compound?
Answer: inactive

Question: And the outcome [8]?
Answer: inactive

Question: What about the outcome [9] of the same compound?
Answer: inactive

Question: What does the source list for `CCCCCCCCC(=O)NCc1ccc(O)c(OC)c1`?
Answer: outcome [1]: inactive; outcome [2]: inactive; outcome [3]: inactive; AC50 [4]: 20 µM (active); outcome [10]: inactive; outcome [5]: inactive; AC50 [6]: 20 µM (active); outcome [7]: inactive; outcome [8]: inactive; outcome [9]: inactive

Question: Which results are given for `CCCCC(CC)CO[N+](=O)[O-]` (stereo not drawn)?
Answer: AC50 [1]: 31.9 µM (active); AC50 [2]: 32.6 µM (active); AC50 [3]: 30.5 µM (active); outcome [4]: inactive; outcome [5]: inactive; outcome [6]: inactive; outcome [7]: inactive; outcome [8]: inactive; AC50 [9]: 31.8 µM (active)

Question: With `BrCCBr` as the compound, how does the outcome [1] read?
Answer: inactive

Question: And the outcome [2]?
Answer: inactive

Question: What about the outcome [3] of the same compound?
Answer: inactive

Question: And the outcome [4]?
Answer: inactive

Question: What about the outcome [5] of the same compound?
Answer: inactive

Question: What about the outcome [6] of the same compound?
Answer: inactive

Question: And the outcome [7]?
Answer: inactive

Question: And the outcome [8]?
Answer: inactive

Question: And the outcome [9]?
Answer: inactive

Question: How did the outcome [1] turn out when `CC(=O)C(Cl)C(=O)N(C)C` (stereo not drawn) was run?
Answer: inactive

Question: What about the AC50 [2] of the same compound?
Answer: 26.9 µM (active)

Question: And the AC50 [3]?
Answer: 24.3 µM (active)

Question: What about the AC50 [4] of the same compound?
Answer: 20 µM (active)

Question: What about the outcome [5] of the same compound?
Answer: inactive

Question: And the outcome [6]?
Answer: inactive

Question: What about the outcome [7] of the same compound?
Answer: inactive

Question: What about the outcome [8] of the same compound?
Answer: inactive

Question: And the outcome [9]?
Answer: inactive

Question: `C=CC(=O)OCCCCCC(C)C` was tested. Which outcome [1] did it give?
Answer: inactive

Question: And the outcome [2]?
Answer: inactive

Question: What about the outcome [3] of the same compound?
Answer: inactive

Question: What about the outcome [4] of the same compound?
Answer: inactive

Question: What about the outcome [5] of the same compound?
Answer: inactive

Question: What about the outcome [6] of the same compound?
Answer: inactive

Question: What about the outcome [7] of the same compound?
Answer: inactive

Question: And the outcome [8]?
Answer: inactive

Question: What about the outcome [9] of the same compound?
Answer: inactive

Question: For `ClCC(Cl)CCl`, which outcome [1] is on record?
Answer: inactive

Question: And the outcome [2]?
Answer: inactive

Question: And the outcome [3]?
Answer: inactive

Question: And the outcome [4]?
Answer: inactive

Question: What about the outcome [5] of the same compound?
Answer: inactive

Question: And the outcome [6]?
Answer: inactive

Question: What about the outcome [7] of the same compound?
Answer: inactive

Question: What about the outcome [8] of the same compound?
Answer: inactive

Question: What about the outcome [9] of the same compound?
Answer: inactive
